# Hit rate of the full screen: of about 310,000 compounds, about 14,000 (4.5%) showed an effect of 50% or more. Effects have a minus sign here. For the sample, strong results were picked, then their nearest neighbours and some compounds at random.
# Target: human ether-à-go-go-related gene (hERG) potassium channel (human, UniProt Q12809)
# Assay: primary screen, population patch clamp on CHO cells stably expressing hERG; higher = less effect of the substance
# 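Note: peak tail current of the secondary pulse compared with the same well before compound.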
# Sequence of human ether-à-go-go-related gene (hERG) potassium channel (Q12809 whole entry, looked up): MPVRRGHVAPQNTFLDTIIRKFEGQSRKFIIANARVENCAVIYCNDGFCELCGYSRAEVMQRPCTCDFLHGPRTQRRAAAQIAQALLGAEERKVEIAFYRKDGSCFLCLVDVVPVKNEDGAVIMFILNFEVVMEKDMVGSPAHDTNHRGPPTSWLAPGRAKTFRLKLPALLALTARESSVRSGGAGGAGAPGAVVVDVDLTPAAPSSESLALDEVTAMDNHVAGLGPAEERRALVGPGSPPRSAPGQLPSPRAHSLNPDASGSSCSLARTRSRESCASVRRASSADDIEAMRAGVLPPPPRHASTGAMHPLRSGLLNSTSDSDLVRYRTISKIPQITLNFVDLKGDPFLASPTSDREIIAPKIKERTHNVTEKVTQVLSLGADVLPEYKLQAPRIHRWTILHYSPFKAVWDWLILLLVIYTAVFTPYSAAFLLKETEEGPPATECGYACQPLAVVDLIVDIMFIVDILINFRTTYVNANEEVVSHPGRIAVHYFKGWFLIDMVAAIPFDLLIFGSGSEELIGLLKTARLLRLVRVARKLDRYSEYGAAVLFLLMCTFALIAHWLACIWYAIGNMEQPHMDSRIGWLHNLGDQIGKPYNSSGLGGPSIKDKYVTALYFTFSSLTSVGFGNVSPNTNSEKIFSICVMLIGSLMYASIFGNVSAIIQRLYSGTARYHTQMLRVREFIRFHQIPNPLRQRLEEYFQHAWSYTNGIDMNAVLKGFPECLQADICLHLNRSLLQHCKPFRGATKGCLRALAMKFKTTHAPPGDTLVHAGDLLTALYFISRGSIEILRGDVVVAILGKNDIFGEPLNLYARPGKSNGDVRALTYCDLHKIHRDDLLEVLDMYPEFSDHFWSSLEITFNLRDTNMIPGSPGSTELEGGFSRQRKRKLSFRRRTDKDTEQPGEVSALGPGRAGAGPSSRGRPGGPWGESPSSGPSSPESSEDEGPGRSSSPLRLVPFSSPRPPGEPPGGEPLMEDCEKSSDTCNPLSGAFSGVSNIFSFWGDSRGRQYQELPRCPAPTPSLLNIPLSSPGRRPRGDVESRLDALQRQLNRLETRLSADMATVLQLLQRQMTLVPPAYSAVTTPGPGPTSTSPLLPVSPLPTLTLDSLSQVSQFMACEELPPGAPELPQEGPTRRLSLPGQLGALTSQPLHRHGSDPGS
row,Compound,"hERG current change (%, negative = inhibition) at 10uM [%]"
1,Cc1nn(-c2ccc(C(=O)OC(C)C)cc2)c(C)c1[N+](=O)[O-],4.98
2,O=S(=O)(Nc1ccc2c(c1)nc1n2CCN(Cc2ccccc2)C1)c1ccccc1,-40.1
3,Cc1ccc(N2C(=O)NC3(CCCCC3)C2=O)cc1,9.24
4,CC(OC(=O)c1nn(C)c(=O)c2ccccc12)C(=O)Nc1ccc(S(N)(=O)=O)cc1 (centres unmarked),11.6
5,CCOc1cc(/C=N/NC(N)=O)cc(Br)c1OCc1ccccc1,3.4
6,COC(=O)c1ccccc1S(=O)(=O)N1CCC(C(=O)OCc2ccc([N+](=O)[O-])cc2)CC1,-57.1
7,COCCNCCCOc1ccc(Br)cc1Cl.O=C(O)C(=O)O,-31.8
8,CSc1ccc(CN(C)CC(=O)N(C)CC(=O)Nc2ccccc2Br)cc1,-56.9
9,O=C(CN1CCCCC1)Nc1c2c(nc3ccccc13)N(c1ccccc1)CC2.O=C(O)C(=O)O,3.12
10,Cl.Fc1ccccc1COc1ccc(Br)cc1CNCc1cccnc1,-70.2
11,Cc1cccc(CN(C(=S)Nc2c(C)cccc2C)c2cccnc2)c1,-9.13
12,O=C1C2CC=CCC2C(=O)N1c1nc2n(n1)C(c1ccccc1)CC(c1ccccc1)N2 (centres unmarked),-52.6
13,CCC(C(=O)OCC(=O)c1c(N)n(CC(C)C)c(=O)n(C)c1=O)c1ccccc1 (centres unmarked),-2.13
14,O=C(C1CCCN(S(=O)(=O)c2cc(Cl)ccc2Cl)C1)N1CCCC1 (centres unmarked),-19.5
15,CCOC(=O)c1c(C)n(C)c2ccc(OCC(N)=O)cc12,7.9
16,O=C(COc1ccc(-c2nnc(N3CCCCC3)c3ccccc23)cc1)N1CCCCC1,-32.3
17,c1ccc2c(c1)CC/C2=N/Nc1nc2ccccc2[nH]1,9.49
18,O=C1C2CCCCN2C(=O)N1CCCCN1CCN(c2ccc(F)cc2)CC1 (centres unmarked),-44
19,COc1ccc(C2=NOC(Cn3nc(C(=O)O)cc3-c3ccccc3)C2)cc1 (centres unmarked),-10.3
20,COc1ccc(-n2ncc3c2CC(C)(C)CC3NC(=O)c2ccnn2C)cc1 (centres unmarked),-78
21,Cc1ccc(CN2CCN(Cc3cn(C)nc3C)CC2CCO)o1 (centres unmarked),12.4
22,COc1ccc(NS(=O)(=O)c2cc3c(cc2C)NC(=O)CO3)c(OC)c1,-15.3

row,Compound,"hERG current change (%, negative = inhibition) at 10uM [%]"
1,COc1ccc(NC(=O)c2c(C)noc2-c2snnc2C)cc1,-1.51
2,COc1ccc(CNC(=S)NCc2ccc(OC(C)C)cc2)cc1,-3.86
3,O=C(NCCCN1CCC(Cc2ccccc2)CC1)C1CC(=O)N(C2CCCC2)C1 (centres unmarked),-34.8
4,O=C(CCn1cccc1)Nc1ccc(OC(F)(F)F)cc1,2.32
5,O=C(NCCC1=CCCCC1)c1ccc([N+](=O)[O-])cc1,-14.9
6,CC(=O)c1ccc(NC(=O)CN2CCC(NC(=O)C3CCCCC3)CC2)cc1,-6.72
7,CC(=O)Nc1ccc(S(=O)(=O)N2CCCC(C(=O)N3CCN(c4ccccc4)CC3)C2)cc1 (centres unmarked),-50.9
8,COC(=O)c1ccc2c(=O)n(-c3ccccc3)c(SCN3C(=O)c4ccccc4C3=O)nc2c1,11
9,COc1ccc2c(C)nc(Nc3nc(-c4ccccc4)cc(=O)[nH]3)nc2c1,2.47
10,COC(=O)c1cccc(NC(=O)CCNC(=O)c2ccc([N+](=O)[O-])cc2)c1,-48
11,C#CCN(C(=O)c1ccc(OC)c(OC2CCN(C(C)C)CC2)c1)C1CCCCC1,-46.4
12,CCCCCCCn1ccc(=N)cc1.I,-14.7
13,COC(=O)c1cc(-c2ccc(NC(C)=O)cc2)nc2ccccc12,6.01
14,COc1cccc(OCC(=O)N2CCN(C)CC2)c1,-10.1
15,CCCCCn1c(CCCNC(=O)CC)nc2ccccc21,-65.9
16,O=S(=O)(Cc1cc(NCc2ccccc2)nc(-c2ccncc2)n1)c1ccccc1,20.3
17,COc1ccc(N2CCN(C(=O)c3cc4c(=O)n(Cc5ccccc5)ccc4nc3C)CC2)cc1,-55.2
18,CC1CC(C)CN(CCOc2ccc(Br)cc2)C1.O=C(O)C(=O)O (centres unmarked),-60.3
19,CC(=O)Nc1ccc(CN2CCN(CCC(C)C)C(CCO)C2)cc1 (centres unmarked),19.7
20,CCc1ccc(-c2cc3c(=O)n(CC(=O)NCCCN4CCN(CC)CC4)nc(C)n3n2)cc1,-30
21,Cc1ccc(C(=O)NCCn2cc(SCC(=O)Nc3nnc(C)s3)c3ccccc32)cc1,-3.05
22,Cc1ccc(Oc2nnc(-c3ccc(C)cc3)c3ccccc23)cc1,2.75
